Compounds with a hit are over-represented: about 2.2% of the library has one in this group of screens.
IEC-6 tox = IEC-6 cytotoxicity, counter-screen for KLF5 inhibitors | luminescence viability | inhibition, % at 5 µM | 290,000 tested, 0.78% active | AID 1825;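 further: 0% = plate median of test compound wells and 100% = cytotoxic reference compound wells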
APP 5UTR inh = APP translation inhibition; SH-SY5Y APP 5'UTR-luciferase reporter, luminescence; inhibition, % at 2 µM; 190,000 tested, 0.82% active; AID 1285;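 active means inhibition above a set limit, derived from the sample mean plus 3 SD, cut at about 45% in these data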
BaF3 tox = parental Ba/F3 viability inhibition as JAK2V617F counter-screen; CellTiter-Glo ATP luminescence; inhibition, % at 5.6 µM; 220,000 tested, 1.1% active;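 active means inhibition above a per-campaign cutoff, the mean inhibition of all tested compounds plus 3 SD, cut at about 27% in these data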;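 further: 0% = DMSO wells and 100% = JAK Inhibitor I control wells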
Ba/F3 V617F tox = loss of viability in JAK2V617F-driven Ba/F3 cells; Ba/F3 EpoR-JAK2V617F viability, ATP luminescence; inhibition, % at 5.6 µM; 220,000 tested, 1.1% active;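 active means inhibition above the campaign mean plus 3 SD over all tested compounds, cut at about 24% in these data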;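 further: cytokine-independent growth of Ba/F3 cells driven by EpoR plus mutant JAK2; 0% = DMSO-treated cells and 100% = JAK inhibitor I control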
KLF5 inhibitor = inhibitors of KLF5 expression; inhibition, % at 5 µM; 290,000 tested, 0.23% active; DLD-1 KLF5 promoter-luciferase reporter, luminescence; AID 1700;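 active means inhibition above a per-plate limit of that plate's mean compound inhibition plus 3 SD, cut at about 60% in these data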;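 further: 0% = DMSO wells and 100% = LY294002 at 200 µM; higher means less KLF5 promoter-driven luciferase light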
aSyn UTR inh = 5' untranslated region of α-synuclein, MLPCN primary screen. AID 1813. 300,000 tested, 0.82% active. alpha-synuclein 5'UTR reporter, inhibitor activity. inhibition, % (tested at 7.5 µM); in the data active means inhibition above about 60%;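 further: H4 neuroglioblastoma cells stably carrying SNCA 5'UTR luciferase fusion; 0% = DMSO wells and 100% = positive control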
IEC-6 tox confirm = confirmation of cytotoxic compounds in rat IEC-6 intestinal epithelial cells; shares compounds with IEC-6 tox; IEC-6 rat intestinal epithelial viability, luminescence; inhibition, % at 5 µM; 1,900 tested, 63% active;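 further: 0% = vehicle and 100% = reference cytotoxic drug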
An asterisk follows results filed as active. Unless noted, no stated cut-off is given here; in the data, active means inhibition above about 22%; inactive means the rest.

Screening Cc1cc2nc(C)n(CCCNC(=O)Nc3ccc(F)cc3)c2cc1C returned IEC-6 tox 0.3, APP 5UTR inh 5.9, BaF3 tox 3.9, Ba/F3 V617F tox -1.6, KLF5 inhibitor -0.2 and aSyn UTR inh -7.0.
Screening CN(C)C(=O)COC(=O)c1ccccc1Nc1ccc(SC(F)F)cc1 returned IEC-6 tox 45.2*, APP 5UTR inh -19.1, BaF3 tox 10.0, Ba/F3 V617F tox 3.7, KLF5 inhibitor -87.7, aSyn UTR inh -19.4 and IEC-6 tox confirm 36.8*.
Screening COC(=O)CCC(=O)Nc1sc(C)c(C)c1C(N)=O returned IEC-6 tox -5.9, APP 5UTR inh 9.0, BaF3 tox -5.3, Ba/F3 V617F tox -3.7, KLF5 inhibitor 0.9 and aSyn UTR inh -1.3.
COc1ccccc1-c1nnc(Nc2nc3c(OC)cccc3s2)o1 was read as IEC-6 tox 69.4*, APP 5UTR inh 87.1*, BaF3 tox 75.9*, Ba/F3 V617F tox 72.3*, KLF5 inhibitor 59.4, aSyn UTR inh 81.5* and IEC-6 tox confirm 73.4*.
For O=S(=O)(Nc1cccc2cccnc12)c1ccc(S(=O)(=O)N2CCCC2)cc1 the results were IEC-6 tox 31.5*, APP 5UTR inh -3.9, BaF3 tox 6.4, Ba/F3 V617F tox 2.9, KLF5 inhibitor 7.2, aSyn UTR inh 45.0 and IEC-6 tox confirm 35.5*.
Screening CN1/C(=C\C(=O)COC(=O)c2ccco2)C(C)(C)c2ccccc21 returned IEC-6 tox 5.4, APP 5UTR inh -29.8, BaF3 tox 3.6, Ba/F3 V617F tox 12.1, KLF5 inhibitor -13.9 and aSyn UTR inh 17.3.
`N#C/C(=C\c1ccccc1)C(=O)OCC(=O)N1CCCC1` gave IEC-6 tox -3.9, APP 5UTR inh 2.0, BaF3 tox 5.0, Ba/F3 V617F tox 0.0, KLF5 inhibitor -7.2 and aSyn UTR inh 6.3.
Screening COC(=O)CCC(C)N1CCC(Oc2ccc(C(=O)N3CCCC3)cc2)CC1 (stereo unspecified) returned IEC-6 tox 6.4, KLF5 inhibitor -15.2 and aSyn UTR inh 9.3.
Screening COc1ccc2nc(N/C(N)=N/C(=S)Nc3cccc(C)c3)nc(C)c2c1 returned IEC-6 tox -0.7, BaF3 tox 24.2, Ba/F3 V617F tox 7.5, KLF5 inhibitor 0.7 and aSyn UTR inh -2.2.
CCCn1c(SCC(=O)Nc2ccccc2OC)nnc1-c1ccco1 was read as IEC-6 tox 35.2*, KLF5 inhibitor 39.1, aSyn UTR inh 1.6 and IEC-6 tox confirm 16.3.
Cn1ccsc1=NC(=O)c1ccc([N+](=O)[O-])o1 was read as IEC-6 tox 67.3*, KLF5 inhibitor -17.1, aSyn UTR inh -160.8 and IEC-6 tox confirm 18.4.
CCC(=O)NC(c1ccc(OC)cc1)c1c(O)ccc2ccccc12 (stereo unspecified) was read as IEC-6 tox 23.1*, APP 5UTR inh 15.6, BaF3 tox 1.8, Ba/F3 V617F tox 1.7, KLF5 inhibitor 13.6, aSyn UTR inh 49.2 and IEC-6 tox confirm 9.0.
COC1=C(Nc2ccc(OC)cc2)C(=O)c2ccccc2C1=O was read as IEC-6 tox -7.3, APP 5UTR inh -11.2, BaF3 tox 5.0, Ba/F3 V617F tox -1.0, KLF5 inhibitor -25.5 and aSyn UTR inh -161.5.
Cc1ccc(-c2cc(=O)c3cc(F)ccc3[nH]2)cc1 was read as IEC-6 tox -6.1, APP 5UTR inh -6.1, BaF3 tox 4.5, Ba/F3 V617F tox 0.5, KLF5 inhibitor -21.9 and aSyn UTR inh -40.7.
Screening CCN(CC)c1ccc2c(Cl)c(Br)c(=O)oc2c1 returned IEC-6 tox 49.5*, APP 5UTR inh 5.1, BaF3 tox 2.9, Ba/F3 V617F tox 1.5, KLF5 inhibitor -25.2, aSyn UTR inh 1.7 and IEC-6 tox confirm 27.0*.
O=C(COc1ccccc1)Nc1ccc(-c2nnc(-c3ccco3)o2)cc1 was read as IEC-6 tox -7.2, APP 5UTR inh -31.0, BaF3 tox 4.1, Ba/F3 V617F tox 1.6, KLF5 inhibitor -27.4 and aSyn UTR inh -83.9.
CCOc1cc(CNc2ccc3c(c2)OCCO3)cc(Br)c1OCC was read as IEC-6 tox 83.1*, APP 5UTR inh 94.7*, BaF3 tox 74.3*, Ba/F3 V617F tox 74.3*, KLF5 inhibitor 6.7, aSyn UTR inh 97.4* and IEC-6 tox confirm 53.2*.
For CCOC(=O)Nc1ccc2c(c1)N(C(=O)CCN(CC)CC)c1ccccc1S2=O (stereo unspecified) the results were IEC-6 tox 22.6*, KLF5 inhibitor -1.9, aSyn UTR inh -20.2 and IEC-6 tox confirm 12.6.
`Cc1ccc(NC(=O)C(C)OC(=O)c2ccc(NC(=O)CC#N)cc2)cc1S(=O)(=O)N1CCOCC1` (stereo unspecified) gave aSyn UTR inh 11.6.
Screening COc1ccccc1-c1cc(C(=O)Nc2cccnc2)no1 returned IEC-6 tox 58.2*, APP 5UTR inh 95.8*, BaF3 tox 56.9*, Ba/F3 V617F tox 75.1*, KLF5 inhibitor 37.9, aSyn UTR inh inconclusive and IEC-6 tox confirm 39.2*.
`O=C(Nc1ccccc1N1CCCC1)c1ccc([N+](=O)[O-])o1` gave IEC-6 tox 65.8*, KLF5 inhibitor -15.2, aSyn UTR inh -112.2 and IEC-6 tox confirm 16.7.
For CCS(=O)(=O)c1ncc(Cl)c(C(=O)Nc2ccccc2OC)n1 the results were IEC-6 tox 29.2*, KLF5 inhibitor 20.1, aSyn UTR inh 4.3 and IEC-6 tox confirm 18.5.
Screening CC(=O)O[C@H]1C(=O)[C@@]2(C)C([C@H](OC(=O)c3ccccc3)[C@]3(O)C[C@H](OC(=O)[C@H](O)[C@@H](NC(=O)c4ccccc4)c4ccccc4)C(C)=C1C3(C)C)[C@]1(OC(C)=O)CO[C@@H]1C[C@H]2O (stereo partly specified) returned IEC-6 tox 84.5*, KLF5 inhibitor 56.0, aSyn UTR inh 101.7* and IEC-6 tox confirm 77.2*.
`Cc1cccc(/C=N\NC(=O)c2ccc(Cl)cc2)c1O` gave IEC-6 tox 22.9*, APP 5UTR inh -1.6, BaF3 tox 2.3, Ba/F3 V617F tox -1.0, KLF5 inhibitor -49.7, aSyn UTR inh 57.5 and IEC-6 tox confirm 50.6*.
Screening CCN1CCN(c2ccc(NC(=O)c3ccc([N+](=O)[O-])o3)cc2Cl)CC1 returned IEC-6 tox 69.6*, APP 5UTR inh 93.6*, BaF3 tox 48.4*, Ba/F3 V617F tox 76.2*, KLF5 inhibitor 1.5, aSyn UTR inh 126.2* and IEC-6 tox confirm 45.5*.
Screening COc1ccc(-c2c[n+]3c(n2-c2ccc(C)cc2)CCCCC3)cc1 returned IEC-6 tox 28.6*, BaF3 tox 72.7*, Ba/F3 V617F tox 93.7*, KLF5 inhibitor -12.0, aSyn UTR inh 0.6 and IEC-6 tox confirm 21.5.
For C=CCn1cc(C(=O)NCCOC)c(=O)c2cc(S(=O)(=O)N3CCCCCC3)ccc21 the results were IEC-6 tox 24.1*, KLF5 inhibitor -16.3, aSyn UTR inh 2.2 and IEC-6 tox confirm 18.5.
Screening Cn1c(=O)[nH]c(=O)c2c1nc(CN1CCN(c3cccc(Cl)c3)CC1)n2CCCc1ccccc1 returned IEC-6 tox -4.0, APP 5UTR inh -16.7, BaF3 tox 1.4, Ba/F3 V617F tox -3.6, KLF5 inhibitor -10.7 and aSyn UTR inh 25.1.
`COc1ccc(CN(C)c2ncnc3sccc23)c(OC)c1OC` gave IEC-6 tox 23.0*, KLF5 inhibitor 32.2, aSyn UTR inh -8.9 and IEC-6 tox confirm 9.8.
For O=C(NCc1cccnc1)c1ccc(S(=O)(=O)N2CCCCC2)cc1 the results were IEC-6 tox -3.6, APP 5UTR inh 17.8, BaF3 tox 4.5, Ba/F3 V617F tox -1.1, KLF5 inhibitor 0.5 and aSyn UTR inh 20.3.

From PubChem
